In the library only some 7.5% were active in any assay of this set; here they are far more common.
FLuc modulator: counter-screen for miR-21 project: firefly luciferase inhibitors or activators | P08659 | AID 588342 | purified FLuc, Km substrates, luminescence inhibition | Potency, µM (series often up to 57.5 µM), hits mostly inhibitors | hit rate 6.9% among 360,000; also: nearly all actives have a fitted effect of over 55% in size
Target sequence (P08659 whole entry, looked up): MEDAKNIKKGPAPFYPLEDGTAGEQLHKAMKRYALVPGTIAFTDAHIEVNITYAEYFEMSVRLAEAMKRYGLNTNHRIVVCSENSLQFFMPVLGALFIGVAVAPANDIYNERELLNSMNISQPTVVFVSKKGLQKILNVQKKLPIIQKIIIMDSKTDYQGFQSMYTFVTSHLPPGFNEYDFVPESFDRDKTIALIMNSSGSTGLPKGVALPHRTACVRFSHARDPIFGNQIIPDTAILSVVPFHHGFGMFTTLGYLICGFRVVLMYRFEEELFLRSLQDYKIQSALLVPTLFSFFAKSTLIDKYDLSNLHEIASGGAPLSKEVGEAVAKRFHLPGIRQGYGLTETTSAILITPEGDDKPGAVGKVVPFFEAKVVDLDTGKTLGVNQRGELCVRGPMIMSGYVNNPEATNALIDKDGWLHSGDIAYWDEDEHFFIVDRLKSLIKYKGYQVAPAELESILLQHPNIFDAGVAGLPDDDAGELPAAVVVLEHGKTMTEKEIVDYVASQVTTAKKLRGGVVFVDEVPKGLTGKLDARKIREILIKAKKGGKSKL
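Purified P. pyralis luciferase, 10 nM final, with Km-level 10 uM D-luciferin and 10 uM ATP in 50 mM Tris acetate pH 7.5, 10 mM Mg acetate, 0.01% Tween-20, 0.05% BSA; 6-point qHTS titration about 60 µM downward; luminescence read.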
SMN2 splice enh: SMN2 splice variant enhancement; AID 1458; Potency, µM (top dose mostly 46.1 µM), usual class: activators; HEK293 SMN2-luciferase splicing reporter, luminescence, 30-36 h; hit rate 2.8% among 210,000; also: nearly all actives have a fitted effect of over 55% in size
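HEK293 cells carry an SMN2 […]–luciferase reporter in which exon 7 inclusion puts luciferase in frame. Cells were plated 10-12 h before compound addition, then incubated 30-36 h at 37C. ONE-Glo luminescence was read; sodium butyrate at 4.5 mM final served as control.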
KinaseGlo FLuc: blocks Kinase-Glo luciferase, a counter-screen artifact; Q27757; Kinase-Glo luciferase, ATP luminescence, 8 min; Potency, µM (titrated, usually from 38.3 µM), most hits filed as inhibitors; hit rate 0.28% among 200,000; also: nearly all actives have a fitted effect of over 60% in size
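Compound is pinned into ATP-containing buffer (10 uM ATP, imidazole pH 7.2, 7 mM MgCl2). Kinase-Glo luciferase reagent is then added. Light output is recorded following an 8-min room-temperature incubation.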
Rab9 promoter act: activates the Rab9 promoter; Huh7 Rab9 promoter-luciferase reporter, luminescence, 24 h; Potency, µM (series often up to 9.22 µM), hits mostly activators; hit rate 2.8% among 320,000; AID 485297; also: nearly all actives have a fitted effect of over 60% in size
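Rab9 promoter-driven luciferase in stably transfected Huh7 cells; 1500 cells/well rested 2 h, exposed to compound in DMSO for 24 h at 37 °C, 5% CO2. Luminescence read 10 min after adding luciferase reagent at ambient temperature.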
NPC1 promoter act: NPC1 promoter activation; Huh7 NPC1 promoter luciferase reporter, 24 h; Potency, µM (titrated, usually from 9.22 µM), hits mostly activators; hit rate 2.4% among 320,000; also: nearly all actives have a fitted effect of over 60% in size
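Huh7 reporter cells (NPC1 promoter driving luciferase) are dosed with compound for 24 h at 37 °C, 5% CO2; luciferase detection reagent is then added and luminescence measured after 10 min at ambient temperature.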
ELG1 genotox: inducers of genotoxicity in HEK293T ELG1-luciferase cells; HEK293T ELG1-luciferase reporter, luminescence, 16 h; Potency, µM (highest dose often 46 µM), most hits filed as activators; hit rate 1.3% among 330,000; also: nearly all actives have a fitted effect of over 60% in size
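16 hr compound incubation (37 °C, 5% CO2) of HEK293T cells carrying luciferase-tagged ELG1; luciferase then measured by ONE-Glo luminescence after 30 min at RT.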
Hits are given with their value; 0 = inactive; ? = inconclusive; - = no result shown; [ ] = remark or other dose. Calls follow the shape of the dose curve; as a rule, active = well fitted curve in the direction sought with a large enough effect; inconclusive = small, poorly fitted or top-dose-only effect, or another doubt; inactive = no such curve, though single readings can be large; an effect the other way counts as inactive or inconclusive.

SMILES	FLuc modulator	SMN2 splice enh	KinaseGlo FLuc	Rab9 promoter act	NPC1 promoter act	ELG1 genotox
O=C(N/N=C/c1ccc(-c2cccc(C(F)(F)F)c2)o1)c1ccccc1O	0	0	0	0	0	0
Cc1ccc2oc(C(=O)Nc3ccc(S(=O)(=O)Nc4ncccn4)cc3)cc(=O)c2c1	0	0	-	-	-	-
COc1cc(/C=N/NC(=O)c2ccoc2C)ccc1O	13.5µM	?	0	0	0	0
O=C(Nc1ncc([N+](=O)[O-])s1)c1ccco1	10.7µM	-	-	1.12µM	1.58µM	2.59µM
Cc1ccccc1C(=O)Nc1cccc(C(=O)OCc2cc(=O)n3nc(C4CC4)sc3n2)c1	0	-	-	-	-	-
CCOCCc1nn2c(=O)cc(COC(=O)c3ccccc3NC(=O)c3ccccc3F)nc2s1	0	-	-	-	-	-
Cc1cc(C(=O)COC(=O)c2ccc[nH]c2=O)c(C)n1CCc1ccc(F)cc1	0	0	0	0	0	0
COCCn1ccc2c(OCC(=O)Nc3ccccc3F)cccc2c1=O	0	-	-	-	-	-
CCc1ccccc1NC(=O)Cn1nnc2sc3c(c2c1=O)CCC(C(C)(C)C)C3 (configuration not stated)	0	0	-	-	-	-
C=Cc1ccc(Cn2c(C(=O)O)c(CNCCc3ccccc3)c3ccc(C)cc32)cc1	0	-	-	-	-	-
COc1ccc(NC(=O)CC2C(=O)N(c3ccc(C)cc3)C(=O)N2C2CCCC2)cc1 (configuration not stated)	0	-	-	-	-	-
CCC(=O)Nc1cccc(-c2cc3ccccc3oc2=O)c1	12µM	0	0	?	?	?
CCOc1ccc(NC(=O)C(=O)NCCc2csc(-c3ccc(F)cc3)n2)cc1	0	-	-	-	-	-
Cc1cccc(NC(=O)c2ccc(-c3ccccc3)s2)c1	2.4µM	?	-	-	-	-
COc1cc(CNc2ccc(N3CCCC3)cc2)ccc1OCc1ccccc1F	?	18µM	0	0	0	0
COc1ccc(-n2nc(C(=O)NCC(=O)N3CCN(c4ccc(F)cc4)CC3)c3ccccc3c2=O)c(OC)c1	1.7µM	-	-	0	0	0
Cc1nc(NC2CCCCC2)c2nc(-c3ccccc3)n(CCCN(C)C)c2n1	-	0	0	-	-	-
CC(C)c1nnc(NC(=O)c2ccc3c(c2)OCO3)s1	1.3µM	1µM	0	0.28µM	0.45µM	?
CCOC(=O)c1c(C)[nH]c(C)c1S(=O)(=O)N1CCC(C(=O)NCc2ccc(OC)cc2)CC1	0	-	-	-	-	-
Cc1ccc(O)c(NC(=O)c2cc(-c3ccccc3Cl)on2)c1	?	-	-	?	?	16µM
CCOC(=O)c1c(C)nc(C)c2c(=O)oc3ccccc3c12	17µM	0	0	0	0	0
COc1ccc2nc(NC(=O)C3=NN(c4ccccc4)C(=O)CC3)sc2c1	?	0	0	0	0	0
Cc1cccc(CN2CCC(CNC(=O)Cn3ncc4c([nH]c5ccc(C)cc54)c3=O)CC2)c1	0	-	-	-	-	-
Cc1c(C(=O)Nc2ccc(Br)cc2F)oc2ccc(S(=O)(=O)N3CCCCC3)cc12	0	-	-	-	-	-
Clc1ccc(COn2nnc3ccccc32)c(Cl)c1	3.79µM	?	0	-	-	-
SMILES	FLuc modulator	SMN2 splice enh	KinaseGlo FLuc	Rab9 promoter act	NPC1 promoter act	ELG1 genotox
Cc1ccc2c(c1)sc1nc(-c3cc4ccccc4oc3=O)cn12	0.43µM	0	-	-	-	-
Cc1cc(C)nc(Nc2ccc(N3CCCC3)cc2)n1	19µM	0	0	0	0	?
COc1ccc(-c2cc(=O)c3cc(C)ccc3[nH]2)cc1	1.69µM	7.08µM	0	3.16µM	3.16µM	13µM
Cc1nnc(NC(=O)c2cccc(F)c2)s1	?	0	0	0	0	0
CC(C)(C)c1ccc(C(=O)Nc2cnccn2)cc1	1.3µM	28µM	0	0.56µM	1.8µM	0.65µM
CCN(CC)c1ccc(C(=O)O)cc1	0	0	0	0	0	0
CC1CN=C(NC(=O)c2cccc([N+](=O)[O-])c2)S1 (configuration not stated)	2.4µM	-	-	0.4µM	0.5µM	?
CCOc1ccc(Cc2nc(-c3nonc3N)no2)cc1OCC	0	0	0	0	0	0
Cc1nc(SCc2ccccc2F)c2cnn(-c3ccccc3)c2n1	?	35.5µM	0	?	0	0
Cc1cccc(N(CC(=O)N(C)Cc2ccccc2)S(=O)(=O)c2ccccc2)c1C	0	0	-	-	-	-
CCCN(CCC)CCCNC(=O)c1ccc2c(Cl)c3c(nc2c1)CCC3	0	-	-	0	0	0
O=C(CSc1nnc(SCc2ccc(Cl)cc2)s1)N1CCN(C(=O)c2ccco2)CC1	9.5µM	0	0	0	0	0
COc1ccc(NC(=O)c2ccc3c(c2)CCN3S(=O)(=O)c2ccc(C)cc2)cc1Cl	0	0	-	-	-	-
Oc1cc(O)cc(/C=C/c2ccc(O)c(O)c2)c1	9.5µM	32µM	?	0	?	5.2µM
COC(=O)Cn1c2nc3ccccc3nc2c2cccc(C)c21	0	-	-	0	0	0
COc1ccccc1CCNC(=O)Cc1c(C)c2ccc(O)cc2oc1=O	0	0	-	-	-	-
O=C(NCCc1c[nH]c2ccccc12)c1c(Cl)nc2sccn12	0	0	0	?	?	0
CCn1nc(NS(=O)(=O)c2ccc(NC(C)=O)cc2)c2cc3ccccc3nc21	0	-	-	0	0	0
COc1ccc(Nc2nc(N)nc(CCl)n2)cc1	6µM	-	-	0	-	?
COc1ccc(-n2cnc3ccccc32)cc1	?	0	0	0	0	0
O=C(COc1ccccc1Br)NC(=O)NC1CCCC1	12µM	-	-	2.82µM	0	?
CCOc1cc(CNC(=O)CSc2n[nH]c(-c3ccccc3)n2)cc(OCC)c1OCC	0	-	-	-	-	-
CN(C)CCSc1nnc(-c2ccccc2)o1	?	10µM	0	0	0	13µM
COC(=O)N/N=C/c1cc(C)n(-c2ccccc2)c1C	8.49µM	0[1.84 µM]	0	?	0	?
Cc1oc(-c2ccc3c(c2)OCCO3)cc1C(=O)NC(Cc1ccccc1)C(=O)O (configuration not stated)	15µM	-	-	0	0	0
SMILES	FLuc modulator	SMN2 splice enh	KinaseGlo FLuc	Rab9 promoter act	NPC1 promoter act	ELG1 genotox
CCOC(=O)c1ccc2c(c1)N(CC(=O)Nc1ccc(CC)cc1)C(=O)c1ccccc1S2	0	-	-	-	-	-
CC(=O)C(/C=N/c1cc(-c2ccc(C)cc2)nn1-c1ccccc1)=C(\C)O	?	?	0	3.98µM	3.98µM	?
Cc1ccc(-c2cn(-c3ccccc3F)c(=S)[nH]2)cc1	?	-	-	3.16µM	?	0
Cc1cc(=O)[nH]c(SCCOc2ccc3c(c2)CCC3)n1	7.6µM	13µM	0	-	-	-
CCNC(=S)NNC(=O)c1csc2c1CCC(C)C2 (configuration not stated)	0	0	0	0	0	0
Cc1nc2cc(NC(=O)c3ccc(S(=O)(=O)N(C)c4ccccc4)cc3)ccc2o1	17µM	-	-	0	0	0

From PubChem
